Source: PubChem BioAssay (NCATS)
Inconclusive results are not listed. A call without a number means that no potency is given here. Active and inactive are the calls of the source. The call rests on the fitted dose curve; in most records, active means well fitted inhibition curve with a large enough effect; inconclusive means small, poorly fitted or top-dose-only effect; inactive means no such curve, though single readings can be large or run the other way.

What was measured:
[1] = test system: Zika virus NS2B-NS3 protease (unlinked complex); assay: Primary screen GU Rhodamine qHTS for Zika virus inhibitors: Unlinked NS2B-NS3 protease assay (AID 1347159); further: nearly all actives have a fitted effect of over 60% in size
Method in brief: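 Noncovalent NS2B hydrophilic domain–NS3 protease domain complex (25 nM) preincubated 15 min at room temperature with compounds (up to 114 microM) in 10 mM Tris-HCl pH 8.0, 0.01% Tween 20; 1.5 microM Rhodamine110 substrate added, fluorescence change over 15 min fitted to Hill equation.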

[2] = test system: Zika virus NS2B-NS3 protease (linked construct); assay: Primary screen NINDS Rhodamine qHTS for Zika virus inhibitors (AID 1347160); further: nearly all actives have a fitted effect of over 55% in size
Method in brief: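 Purified linked NS2B-NS3 protease (NS2B hydrophilic domain joined to NS3 protease by flexible linker), 25 nM in 10 mM Tris-HCl pH 8.0, 0.01% Tween 20. Compounds titrated, 15 min preincubation at room temperature; 1.5 microM Rhodamine110 substrate, FITC fluorescence change over 15 min.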

Compound | Potency [1] | Potency [2]
COc1ccc(Oc2c(Cl)cnn(C3c4ccccc4-c4ccccc43)c2=O)cc1 | inactive | inactive
O=C(OCC1OC(Oc2ccc(O)cc2COC(=O)C2(O)C(O)CCC(=O)C2OC(=O)C2C=CCC2)C(OC(=O)C2C=CCC2)C(O)C1O)C1C=CCC1 (stereo not given) | inactive | inactive
C=C1CCC2[C@](C)(CO)CCC[C@@]2(C)[C@@H]1CCC1=CCOC1=O (stereo not given in full) | inactive | inactive
C=CCc1ccc(O[C@@H]2O[C@H](CO)[C@@H](O)[C@H](O)[C@H]2O)c(O[C@@H]2O[C@H](CO)[C@@H](O)[C@H](O)[C@H]2O)c1 | inactive | inactive
COC(=O)C1=CO[C@@H](O[C@@H]2O[C@H](CO[C@@H]3O[C@H](CO)[C@@H](O)[C@H](O)[C@H]3O)[C@@H](O)[C@H](O)[C@H]2O)[C@@H]2C(CO)=CC[C@H]12 | inactive | inactive
C/C=C(\C)C(=O)O[C@H]1C=CC(=O)O[C@H]1/C=C/[C@H](O)[C@@H](C)O | inactive | inactive
COC(=O)C1=CO[C@@H](O[C@@H]2O[C@H](CO)[C@@H](O)[C@H](O)[C@H]2O)[C@@H]2C(CO)=CC[C@H]12 | inactive | inactive
O=C(/C=C/c1ccccc1)O[C@@H]1[C@@H](CO)O[C@@](CO)(O[C@H]2O[C@H](CO)[C@@H](O)[C@H](O)[C@H]2O)[C@H]1O | inactive | inactive
O=C(O)c1cc(O[C@@H]2O[C@H](CO)[C@@H](O)[C@H](O)[C@H]2O)ccc1O | inactive | inactive
CC1(C)C=Cc2c(ccc3c2N=C2C(C)(C)[C@@H]4C[C@]56CCCN5C(=O)[C@@]4(C[C@]23O)NC6=O)O1 | inactive | inactive
